# Reference: paper PMC11006913
# Residue numbers refer to the chain shown, from its start.
# Columns and labels:
# Test in all cases: PBM; 200 nM protein, PBS
# Details in all cases: dsDNA, one strand shown
# SHOX [1] = molecular target: SHOX (Homo sapiens, UniProt O15266 103-189)
# PAX4 [2] = molecular target: T1, PAX4 (Homo sapiens, UniProt O43316 9-242, R200K)
# T1 sequence: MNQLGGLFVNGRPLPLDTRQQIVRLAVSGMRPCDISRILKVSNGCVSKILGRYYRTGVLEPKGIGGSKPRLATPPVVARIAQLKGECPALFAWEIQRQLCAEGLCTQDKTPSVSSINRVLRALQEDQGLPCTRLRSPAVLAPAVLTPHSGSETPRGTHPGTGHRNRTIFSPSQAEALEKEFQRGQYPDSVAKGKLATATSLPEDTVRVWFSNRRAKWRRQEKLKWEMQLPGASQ
# PAX4 [3] = molecular target: T2, PAX4 (Homo sapiens, UniProt O43316 9-242)
# T2 sequence: T1 sequence with K192R
# MSX2 [4] = molecular target: MSX2 (Homo sapiens, UniProt P35548 130-214, R199I)
# MSX2 (Homo sapiens, UniProt P35548 130-214, R199I), sequence (P35548 130-214 R199I): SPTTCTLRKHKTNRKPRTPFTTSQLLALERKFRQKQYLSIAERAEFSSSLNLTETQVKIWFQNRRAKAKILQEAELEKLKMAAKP
# PAX4 [5] = molecular target: T3, PAX4 (Homo sapiens, UniProt O43316 9-242, R200Q)
# T3 sequence: T1 sequence with K192Q
# SHOX [6] = molecular target: SHOX (Homo sapiens, UniProt O15266 103-189, R173C)
# SHOX (Homo sapiens, UniProt O15266 103-189, R173C), sequence (O15266 103-189 R173C): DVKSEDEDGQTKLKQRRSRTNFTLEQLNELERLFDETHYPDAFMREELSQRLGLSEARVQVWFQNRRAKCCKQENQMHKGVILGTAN
# PAX4 [7] = molecular target: T4, PAX4 (Homo sapiens, UniProt O43316 9-242, F177V)
# T4 sequence: T1 sequence with F169V, K192R
# MSX2 [8] = molecular target: MSX2 (Homo sapiens, UniProt P35548 130-214)
# MSX2 (Homo sapiens, UniProt P35548 130-214), sequence (P35548 130-214): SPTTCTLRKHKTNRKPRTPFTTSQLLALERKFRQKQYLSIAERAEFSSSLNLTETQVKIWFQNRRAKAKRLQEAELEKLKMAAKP
# PAX4 [9] = molecular target: T5, PAX4 (Homo sapiens, UniProt O43316 9-242, F177Y)
# T5 sequence: T1 sequence with F169Y, K192R
# MSX2 [10] = molecular target: MSX2 (Homo sapiens, UniProt P35548 130-214, F161Y)
# MSX2 (Homo sapiens, UniProt P35548 130-214, F161Y), sequence (P35548 130-214 F161Y): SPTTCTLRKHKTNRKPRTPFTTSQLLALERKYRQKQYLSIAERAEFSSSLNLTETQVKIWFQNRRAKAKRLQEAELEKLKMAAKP
# PAX4 [11] = molecular target: T6, PAX4 (Homo sapiens, UniProt O43316 9-242, R227W)
# T6 sequence: T1 sequence with K192R, R219W
# ALX1 [12] = molecular target: ALX1 (Homo sapiens, UniProt Q15699 118-204, L144V)
# ALX1 (Homo sapiens, UniProt Q15699 118-204, L144V), sequence (Q15699 118-204 L144V): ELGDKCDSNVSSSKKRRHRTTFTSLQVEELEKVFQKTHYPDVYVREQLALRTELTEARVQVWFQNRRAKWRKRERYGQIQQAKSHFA
# ALX1 [13] = molecular target: ALX1 (Homo sapiens, UniProt Q15699 118-204, L144R)
# ALX1 (Homo sapiens, UniProt Q15699 118-204, L144R), sequence (Q15699 118-204 L144R): as the sequence (Q15699 118-204 L144V) above, with V27R counted along it
# HESX1 [14] = molecular target: HESX1 (Homo sapiens, UniProt Q9UBX0 95-180, R109Q)
# HESX1 (Homo sapiens, UniProt Q9UBX0 95-180, R109Q), sequence (Q9UBX0 95-180 R109Q): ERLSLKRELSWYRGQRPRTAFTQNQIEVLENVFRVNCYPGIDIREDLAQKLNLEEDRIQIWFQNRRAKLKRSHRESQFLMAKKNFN
# PROP1 [15] = molecular target: PROP1 (Homo sapiens, UniProt O75360 56-141, R99H)
# PROP1 (Homo sapiens, UniProt O75360 56-141, R99H), sequence (O75360 56-141 R99H): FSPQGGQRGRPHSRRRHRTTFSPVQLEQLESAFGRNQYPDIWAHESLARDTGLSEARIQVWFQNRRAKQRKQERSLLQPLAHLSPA
# HESX1 [16] = molecular target: HESX1 (Homo sapiens, UniProt Q9UBX0 95-180, P111T)
# HESX1 (Homo sapiens, UniProt Q9UBX0 95-180, P111T), sequence (Q9UBX0 95-180 P111T): as the sequence (Q9UBX0 95-180 R109Q) above, with Q15R, P17T counted along it
# ALX1 [17] = molecular target: ALX1 (Homo sapiens, UniProt Q15699 118-204)
# ALX1 (Homo sapiens, UniProt Q15699 118-204), sequence (Q15699 118-204): as the sequence (Q15699 118-204 L144V) above, with V27L counted along it
# HOXA7 [18] = molecular target: HOXA7 (Homo sapiens, UniProt P31268 116-202)
# HOXA7 (Homo sapiens, UniProt P31268 116-202), sequence (P31268 116-202): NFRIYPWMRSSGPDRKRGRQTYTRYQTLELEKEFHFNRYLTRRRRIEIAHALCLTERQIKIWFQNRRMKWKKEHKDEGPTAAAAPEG
# HOXA7 [19] = molecular target: HOXA7 (Homo sapiens, UniProt P31268 116-202, W177C)
# HOXA7 (Homo sapiens, UniProt P31268 116-202, W177C), sequence (P31268 116-202 W177C): as the sequence (P31268 116-202) above, with W62C counted along it
# ALX4 [20] = molecular target: ALX4 (Homo sapiens, UniProt Q9H161 200-286)
# ALX4 (Homo sapiens, UniProt Q9H161 200-286), sequence (Q9H161 200-286): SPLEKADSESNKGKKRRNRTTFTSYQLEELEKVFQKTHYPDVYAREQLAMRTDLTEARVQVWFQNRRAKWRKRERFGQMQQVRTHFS
# PRRX1 [21] = molecular target: PRRX1 (Homo sapiens, UniProt P54821 80-166, F113S)
# PRRX1 (Homo sapiens, UniProt P54821 80-166, F113S), sequence (P54821 80-166 F113S): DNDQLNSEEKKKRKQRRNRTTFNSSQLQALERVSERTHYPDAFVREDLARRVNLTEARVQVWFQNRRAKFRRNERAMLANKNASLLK
# ALX4 [22] = molecular target: ALX4 (Homo sapiens, UniProt Q9H161 200-286, Q225E)
# ALX4 (Homo sapiens, UniProt Q9H161 200-286, Q225E), sequence (Q9H161 200-286 Q225E): as the sequence (Q9H161 200-286) above, with Q26E counted along it
# ALX3 [23] = molecular target: ALX3 (Homo sapiens, UniProt O95076 139-225, N203Q)
# ALX3 (Homo sapiens, UniProt O95076 139-225, N203Q), sequence (O95076 139-225 N203Q): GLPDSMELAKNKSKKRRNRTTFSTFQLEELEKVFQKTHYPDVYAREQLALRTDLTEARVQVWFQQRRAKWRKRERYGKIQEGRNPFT
# ALX3 [24] = molecular target: ALX3 (Homo sapiens, UniProt O95076 139-225)
# ALX3 (Homo sapiens, UniProt O95076 139-225), sequence (O95076 139-225): as the sequence (O95076 139-225 N203Q) above, with Q65N counted along it
# PROP1 [25] = molecular target: PROP1 (Homo sapiens, UniProt O75360 56-141)
# PROP1 (Homo sapiens, UniProt O75360 56-141), sequence (O75360 56-141): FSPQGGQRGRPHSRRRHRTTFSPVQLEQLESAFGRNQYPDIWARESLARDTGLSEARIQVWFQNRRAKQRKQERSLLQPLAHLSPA
# ALX3 [26] = molecular target: ALX3 (Homo sapiens, UniProt O95076 139-225, L168Q)
# ALX3 (Homo sapiens, UniProt O95076 139-225, L168Q), sequence (O95076 139-225 L168Q): as the sequence (O95076 139-225 N203Q) above, with L30Q, Q65N counted along it
# ALX3 [27] = molecular target: ALX3 (Homo sapiens, UniProt O95076 139-225, L168V)
# ALX3 (Homo sapiens, UniProt O95076 139-225, L168V), sequence (O95076 139-225 L168V): as the sequence (O95076 139-225 N203Q) above, with L30V, Q65N counted along it
# PROP1 [28] = molecular target: PROP1 (Homo sapiens, UniProt O75360 56-141, F88S)
# PROP1 (Homo sapiens, UniProt O75360 56-141, F88S), sequence (O75360 56-141 F88S): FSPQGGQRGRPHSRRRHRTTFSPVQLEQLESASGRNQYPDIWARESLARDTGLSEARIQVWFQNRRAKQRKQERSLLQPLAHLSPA
# ALX3 [29] = molecular target: ALX3 (Homo sapiens, UniProt O95076 139-225, N203S)
# ALX3 (Homo sapiens, UniProt O95076 139-225, N203S), sequence (O95076 139-225 N203S): as the sequence (O95076 139-225 N203Q) above, with Q65S counted along it
# PRRX1 [30] = molecular target: PRRX1 (Homo sapiens, UniProt P54821 80-166)
# PRRX1 (Homo sapiens, UniProt P54821 80-166), sequence (P54821 80-166): as the sequence (P54821 80-166 F113S) above, with S34F counted along it
# SHOX (Homo sapiens, UniProt O15266 103-189), sequence (O15266 103-189): as the sequence (O15266 103-189 R173C) above, with C71R counted along it
sequence,measurement,setting,value
CGGGGGGC,binding signal,SHOX [1],"7.33 upbm affinity estimate (log intensity, higher = more binding, comparable within an allelic series)"
same,binding signal,PAX4 [2],"9.22 upbm affinity estimate (log intensity, higher = more binding, comparable within an allelic series)"
same,binding signal,PAX4 [3],"9.41 upbm affinity estimate (log intensity, higher = more binding, comparable within an allelic series)"
same,binding signal,MSX2 [4],"9.61 upbm affinity estimate (log intensity, higher = more binding, comparable within an allelic series)"
same,binding signal,PAX4 [5],"9.12 upbm affinity estimate (log intensity, higher = more binding, comparable within an allelic series)"
same,binding signal,SHOX [6],"7 upbm affinity estimate (log intensity, higher = more binding, comparable within an allelic series)"
same,binding signal,PAX4 [7],"8.99 upbm affinity estimate (log intensity, higher = more binding, comparable within an allelic series)"
same,binding signal,MSX2 [8],"9.76 upbm affinity estimate (log intensity, higher = more binding, comparable within an allelic series)"
same,binding signal,PAX4 [9],"9.11 upbm affinity estimate (log intensity, higher = more binding, comparable within an allelic series)"
same,binding signal,MSX2 [10],"9.77 upbm affinity estimate (log intensity, higher = more binding, comparable within an allelic series)"
same,binding signal,PAX4 [11],"9.12 upbm affinity estimate (log intensity, higher = more binding, comparable within an allelic series)"
CAAGCTTG,binding signal,SHOX [1],"7.28 upbm affinity estimate (log intensity, higher = more binding, comparable within an allelic series)"
same,binding signal,MSX2 [4],"9.71 upbm affinity estimate (log intensity, higher = more binding, comparable within an allelic series)"
same,binding signal,SHOX [6],"7.33 upbm affinity estimate (log intensity, higher = more binding, comparable within an allelic series)"
same,binding signal,MSX2 [8],"9.69 upbm affinity estimate (log intensity, higher = more binding, comparable within an allelic series)"
same,binding signal,MSX2 [10],"9.69 upbm affinity estimate (log intensity, higher = more binding, comparable within an allelic series)"
AATTAGGG,binding signal,SHOX [1],"11.7 upbm affinity estimate (log intensity, higher = more binding, comparable within an allelic series)"
same,binding signal,PAX4 [2],"11.6 upbm affinity estimate (log intensity, higher = more binding, comparable within an allelic series)"
same,binding signal,PAX4 [3],"12.2 upbm affinity estimate (log intensity, higher = more binding, comparable within an allelic series)"
same,binding signal,ALX1 [12],"11.4 upbm affinity estimate (log intensity, higher = more binding, comparable within an allelic series)"
same,binding signal,PAX4 [5],"11.8 upbm affinity estimate (log intensity, higher = more binding, comparable within an allelic series)"
same,binding signal,SHOX [6],"9.29 upbm affinity estimate (log intensity, higher = more binding, comparable within an allelic series)"
same,binding signal,ALX1 [13],"10.8 upbm affinity estimate (log intensity, higher = more binding, comparable within an allelic series)"
same,binding signal,PAX4 [7],"10.3 upbm affinity estimate (log intensity, higher = more binding, comparable within an allelic series)"
same,binding signal,PAX4 [9],"10.8 upbm affinity estimate (log intensity, higher = more binding, comparable within an allelic series)"
same,binding signal,HESX1 [14],"8.69 upbm affinity estimate (log intensity, higher = more binding, comparable within an allelic series)"
same,binding signal,PROP1 [15],"10.9 upbm affinity estimate (log intensity, higher = more binding, comparable within an allelic series)"
same,binding signal,HESX1 [16],"10.1 upbm affinity estimate (log intensity, higher = more binding, comparable within an allelic series)"
same,binding signal,PAX4 [11],"10.8 upbm affinity estimate (log intensity, higher = more binding, comparable within an allelic series)"
same,binding signal,ALX1 [17],"12 upbm affinity estimate (log intensity, higher = more binding, comparable within an allelic series)"
TAACAATA,binding signal,SHOX [1],"8.71 upbm affinity estimate (log intensity, higher = more binding, comparable within an allelic series)"
same,binding signal,HOXA7 [18],"9.77 upbm affinity estimate (log intensity, higher = more binding, comparable within an allelic series)"
same,binding signal,HOXA7 [19],"8.92 upbm affinity estimate (log intensity, higher = more binding, comparable within an allelic series)"
CTAATTTA,binding signal,SHOX [1],"11.5 upbm affinity estimate (log intensity, higher = more binding, comparable within an allelic series)"
same,binding signal,ALX4 [20],"13.7 upbm affinity estimate (log intensity, higher = more binding, comparable within an allelic series)"
same,binding signal,PAX4 [2],"11.7 upbm affinity estimate (log intensity, higher = more binding, comparable within an allelic series)"
same,binding signal,PRRX1 [21],"11.1 upbm affinity estimate (log intensity, higher = more binding, comparable within an allelic series)"
same,binding signal,PAX4 [3],"12.3 upbm affinity estimate (log intensity, higher = more binding, comparable within an allelic series)"
same,binding signal,ALX4 [22],"12.6 upbm affinity estimate (log intensity, higher = more binding, comparable within an allelic series)"
same,binding signal,ALX1 [12],"11.4 upbm affinity estimate (log intensity, higher = more binding, comparable within an allelic series)"
same,binding signal,ALX3 [23],"8.44 upbm affinity estimate (log intensity, higher = more binding, comparable within an allelic series)"
same,binding signal,PAX4 [5],"11.9 upbm affinity estimate (log intensity, higher = more binding, comparable within an allelic series)"
same,binding signal,SHOX [6],"9.2 upbm affinity estimate (log intensity, higher = more binding, comparable within an allelic series)"
same,binding signal,ALX1 [13],"11.1 upbm affinity estimate (log intensity, higher = more binding, comparable within an allelic series)"
same,binding signal,PAX4 [7],"10.6 upbm affinity estimate (log intensity, higher = more binding, comparable within an allelic series)"
same,binding signal,ALX3 [24],"12.3 upbm affinity estimate (log intensity, higher = more binding, comparable within an allelic series)"
same,binding signal,PAX4 [9],"11 upbm affinity estimate (log intensity, higher = more binding, comparable within an allelic series)"
same,binding signal,PROP1 [25],"11 upbm affinity estimate (log intensity, higher = more binding, comparable within an allelic series)"
same,binding signal,PROP1 [15],"10.8 upbm affinity estimate (log intensity, higher = more binding, comparable within an allelic series)"
same,binding signal,ALX3 [26],"10.2 upbm affinity estimate (log intensity, higher = more binding, comparable within an allelic series)"
same,binding signal,ALX3 [27],"9.6 upbm affinity estimate (log intensity, higher = more binding, comparable within an allelic series)"
same,binding signal,PROP1 [28],"7.64 upbm affinity estimate (log intensity, higher = more binding, comparable within an allelic series)"
same,binding signal,PAX4 [11],"11 upbm affinity estimate (log intensity, higher = more binding, comparable within an allelic series)"
same,binding signal,ALX1 [17],"12.1 upbm affinity estimate (log intensity, higher = more binding, comparable within an allelic series)"
same,binding signal,ALX3 [29],"8.54 upbm affinity estimate (log intensity, higher = more binding, comparable within an allelic series)"
same,binding signal,PRRX1 [30],"13.3 upbm affinity estimate (log intensity, higher = more binding, comparable within an allelic series)"
